# Measured values from the supplement of paper PMC3545927.
# This is one part of the list. How many sequences the whole screen found active is unknown.
# B1: HC1476 (peptide)
# chain: CAKKTPMGFSAGNASASA
# B2: HC1675 (peptide)
# chain: CAHEECSQHLAGNASASA
# B3: HC99 (peptide)
# chain: CAVVCQSMSYAGNASASA
# B4: HC1468 (peptide)
# chain: CAYSPGQRVEAGNASASA
# B5: HC1217 (peptide)
# chain: CAPCQVPSPEAGNASASA
# B6: FS-471 (peptide)
# chain: CAPCCRQRREAGNASASA
# B7: FS-441 (peptide)
# chain: CAHVQRQRREAGNASASA
# B8: HC626 (peptide)
# chain: CAGHYVQMVIAGNASASA
# B9: HC2191 (peptide)
# chain: CAEVDTSTWVAGNASASA
# B10: HC773 (peptide)
# chain: CAVAHLHAPTAGNASASA
# B11: FS-2159 (peptide)
# chain: CARNKRKVFSAGNASASA
# B12: FS-2678 (peptide)
# chain: CARHKRETLKAGNASASA
# B13: FS-1954 (peptide)
# chain: CARHKRKVFEAGNASASA
# B14: FS-1823 (peptide)
# chain: CARHKRKQLPAGNASASA
# B15: FS-2938 (peptide)
# chain: CARHKRRSKFAGNASASA
# B16: FS-2335 (peptide)
# chain: CARHKRMCQGAGNASASA
# B17: HC1383 (peptide)
# chain: CAALSNSLLRAGNASASA
# B18: FS-2336 (peptide)
# chain: CARHKRSLLRAGNASASA
# B19: HC1318 (peptide)
# chain: CAPLPPPKSPAGNASASA
# B20: HC1421 (peptide)
# chain: CAFGYGAKDVAGNASASA
# B21: HC256 (peptide)
# chain: CAAYQVRNSTAGNASASA
# B22: HC1099 (peptide)
# chain: CAEDLVNLLPAGNASASA
# B23: HC2123 (peptide)
# chain: CAEAVVCCSMAGNASASA
# B24: FS-1824 (peptide)
# chain: CARHKRWHFIAGNASASA
# B25: FS-1719 (peptide)
# chain: CARHYRWALGAGNASASA
# B26: FS-2557 (peptide)
# chain: CARHYRNVFHAGNASASA
# B27: FS-2143 (peptide)
# chain: CARHKRVGTLAGNASASA
# B28: FS-2942 (peptide)
# chain: CARHQRTENIAGNASASA
# B29: FS-2023 (peptide)
# chain: CARHKRTIPMAGNASASA
# B30: FS-1895 (peptide)
# chain: CARHKRVHSGAGNASASA
# B31: FS-2675 (peptide)
# chain: CARHGRDLYRAGNASASA
# B32: FS-3254 (peptide)
# chain: CARHKRIPPEAGNASASA
# B33: FS-2027 (peptide)
# chain: CARHYRSNSPAGNASASA
# B34: HC33 (peptide)
# chain: CAMEECEQHLAGNASASA
# B35: HC2171 (peptide)
# chain: CAEDVTSTWVAGNASASA
# B36: HC2455 (peptide)
# chain: CAEHEVPCHRAGNASASA
# B37: FS-2512 (peptide)
# chain: CARRARGADAAGNASASA
# B38: FS-2593 (peptide)
# chain: CARRKKALEIAGNASASA
# B39: FS-2368 (peptide)
# chain: CARRARSAPAAGNASASA
# B40: HC1496 (peptide)
# chain: CAVAIKSLTEAGNASASA
# B41: FS-3050 (peptide)
# chain: CARRKKSLSEAGNASASA
# B42: FS-2777 (peptide)
# chain: CARRKKSGRGAGNASASA
# B43: FS-2514 (peptide)
# chain: CARRKKSAPAAGNASASA
# B44: FS-2513 (peptide)
# chain: CARRARVTDAAGNASASA
# Molecular target: furin, P09958
# Assay: furin cleavage Z-score vs untreated control; higher = more cleavage, active = 3.5 or more, inactive = 1 or less, 8 variable residues between constant flanks
# How it was run: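 Peptides 8 residues long, fused to a cDNA oligonucleotide, were fixed to magnetic beads by the N-terminus and exposed to purified furin. The 0.01 ml reactions contained 50 mM HEPES pH 7.5 with CaCl2 and NaCl at 1:10 enzyme:substrate and ran 7.5, 15 or 30 min. For the cleavage Z-score, log counts of sequenced released DNA were compared with furin-free reactions, lowess-adjusted and scaled by median absolute deviation.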
# Sequence of furin, P09958 (P09958 whole entry): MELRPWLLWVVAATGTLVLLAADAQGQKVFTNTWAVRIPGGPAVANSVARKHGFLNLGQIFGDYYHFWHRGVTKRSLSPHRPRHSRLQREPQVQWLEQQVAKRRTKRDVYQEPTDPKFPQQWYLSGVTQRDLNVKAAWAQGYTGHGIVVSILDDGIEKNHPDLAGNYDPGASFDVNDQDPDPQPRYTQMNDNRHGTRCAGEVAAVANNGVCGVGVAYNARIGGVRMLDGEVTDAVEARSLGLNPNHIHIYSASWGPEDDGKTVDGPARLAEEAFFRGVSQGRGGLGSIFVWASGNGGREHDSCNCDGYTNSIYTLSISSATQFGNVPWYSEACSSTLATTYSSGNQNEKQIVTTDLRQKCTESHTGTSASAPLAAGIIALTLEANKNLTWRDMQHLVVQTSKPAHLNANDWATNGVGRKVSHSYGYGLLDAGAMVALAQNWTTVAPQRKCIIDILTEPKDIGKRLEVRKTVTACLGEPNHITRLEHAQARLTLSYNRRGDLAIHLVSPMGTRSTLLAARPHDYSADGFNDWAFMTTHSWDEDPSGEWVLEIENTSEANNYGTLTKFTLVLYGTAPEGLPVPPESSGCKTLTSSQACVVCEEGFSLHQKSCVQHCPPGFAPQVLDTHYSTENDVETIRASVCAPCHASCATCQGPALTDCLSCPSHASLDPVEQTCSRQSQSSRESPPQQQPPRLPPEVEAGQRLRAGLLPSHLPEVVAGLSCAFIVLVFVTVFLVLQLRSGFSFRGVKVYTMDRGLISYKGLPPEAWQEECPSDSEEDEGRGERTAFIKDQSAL
Sequence,furin cleavage Z-score (7.5 min),furin cleavage Z-score (15 min),furin cleavage Z-score (30 min)
B1,-0.403 (inactive),1.01,-1.33 (inactive)
B2,-0.578 (inactive),0.64 (inactive),1.48
B3,0.407 (inactive),0.993 (inactive),0.767 (inactive)
B4,-0.672 (inactive),1.68,-1.81 (inactive)
B5,0.307 (inactive),-0.147 (inactive),0.789 (inactive)
B6,10.1 (active),8.7 (active),8.83 (active)
B7,12.3 (active),12.8 (active),9.16 (active)
B8,-0.996 (inactive),-0.792 (inactive),0.151 (inactive)
B9,-0.604 (inactive),-1.24 (inactive),0.933 (inactive)
B10,-0.671 (inactive),-1.87 (inactive),-0.0272 (inactive)
B11,0.528 (inactive),1.39,3.14
B12,8.31 (active),10.5 (active),9.25 (active)
B13,0.591 (inactive),1.75,4.34 (active)
B14,1.11,-0.015 (inactive),2.17
B15,1.38,2.52,5.2 (active)
B16,1.23,0.787 (inactive),3.08
B17,-1.04 (inactive),0.165 (inactive),0.485 (inactive)
B18,3.75 (active),5.3 (active),6.44 (active)
B19,-0.389 (inactive),0.488 (inactive),-0.355 (inactive)
B20,0.651 (inactive),1.8,1.24
B21,-0.996 (inactive),-1.12 (inactive),-0.888 (inactive)
B22,0.711 (inactive),1.96,0.196 (inactive)

Sequence,furin cleavage Z-score (7.5 min),furin cleavage Z-score (15 min),furin cleavage Z-score (30 min)
B23,-0.484 (inactive),0.759 (inactive),0.473 (inactive)
B24,2.19,2.25,4.89 (active)
B25,-0.124 (inactive),3.28,3.44
B26,1.27,2.18,5.01 (active)
B27,0.0898 (inactive),0.0513 (inactive),2.38
B28,-1.07 (inactive),-2.42 (inactive),-0.236 (inactive)
B29,6.33 (active),8.53 (active),8.43 (active)
B30,-1.2 (inactive),-0.376 (inactive),-0.241 (inactive)
B31,1.82,4.66 (active),6.11 (active)
B32,0.983 (inactive),0.356 (inactive),0.464 (inactive)
B33,1.06,-1.02 (inactive),-0.217 (inactive)
B34,-0.264 (inactive),1.94,0.732 (inactive)
B35,0.61 (inactive),-0.472 (inactive),0.123 (inactive)
B36,0.493 (inactive),1.57,2.02
B37,2.72,3.57 (active),4.42 (active)
B38,0.898 (inactive),1.66,1.58
B39,10.3 (active),10.4 (active),8.53 (active)
B40,0.199 (inactive),0.138 (inactive),0.903 (inactive)
B41,4.99 (active),7.01 (active),7.62 (active)
B42,0.0968 (inactive),0.171 (inactive),1.92
B43,4.51 (active),6.24 (active),5.54 (active)
B44,0.594 (inactive),0.414 (inactive),0.64 (inactive)
